Hit rate of the full screen: of about 190,000 compounds, about 3,500 (1.8%) were called active. For the sample, actives were picked, then their nearest neighbours and some compounds at random. Unmarked numbers belong to inactive results.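 Rule for the calls: active = inhibition above a set limit, 3 SD over mean compound inhibition (cut at about 8.4% in these data); inactive = the rest.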

The test is described as follows: RAM signaling blockers in budding yeast – dse1pr::URA3 reporter, 5-FOA selection, primary screen (AID 868).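 Note: 0% = DMSO-only wells with no growth and 100% = 10 µM 1-NA-PP1 full growth; inhibition rescues growth on 5-FOA so higher OD means more RAM inhibition.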 Conditions: S. cerevisiae dse1pr::URA3 reporter, 5-FOA growth OD615, 2 d; at 50 µM; hits give high values; analog-sensitive cbk1-as2 kinase mutant strain.
Broadly, the inhibition is the drop in the measured response relative to a control, in per cent. Consider `COc1ccc(-c2[nH]ncc2CN(C)Cc2cc(C)[nH]n2)c(F)c1`, for which the inhibition was 0.37%. In the case of `CCN1CCc2c(C#N)c(NCc3ccccc3)nc(NCCO)c2C1` it was 1.86%; in that of `CCOc1cc(/C=N/O)ccc1OCc1ccccc1F`, 0.13%; in that of `O=C(c1cccs1)n1nc(NCc2ccccc2)nc1NCc1ccccc1`, 11.2% (active). Next, `CCn1c(COc2ccccc2)nnc1SCC(=O)NCc1ccco1`: 0.66%; `Cc1ccc(N2CCN(C3=NC(=O)/C(=C\c4cccs4)S3)CC2)cc1`: 2.02%; `CCC1CCCCN1CCCNC(=O)c1cc2c(Cl)nc3ccccc3c2s1` (configuration not stated): 1.99%. In the case of `O=C(Nc1nnc(SCc2ccc(Cl)cc2Cl)s1)C1COc2ccccc2O1` (configuration not stated) it was 4.44%; in that of `CCOC(=O)c1cnc(-n2nc(C)cc2C)nc1NNc1cc(C)nc(-c2ccccc2)n1`, 9.84% (active).

In the case of `COc1cccc(C2CC(c3ccccc3)=NN2S(=O)(=O)c2ccccc2)c1OC` (configuration not stated), the inhibition is 2.56%.

With `COc1ccccc1Oc1ccc(S(=O)(=O)Nc2cccnc2)cc1`, the inhibition is -0.91%. Take `CN(C)/C=C/C(=O)c1cnc2sccn2c1=O`: the inhibition is 3.34%. Next, `CCC(C)(C)NC(=O)/C=C/c1cc(OC)c(OC)c(S(=O)(=O)N2CCc3ccccc32)c1`: 9.06% (active); `NC1=NC2(CCCCC2)N(c2ccc(F)cc2F)C(N)=N1`: 0.5%; `CCc1ccc(C(=O)OCC(=O)Nc2cccc(S(=O)(=O)NC3=NCCCCC3)c2)cc1`: 0.26%.

As for `O=C(CCCNS(=O)(=O)c1cccc2nsnc12)NCCN1CCN(c2ccccc2F)CC1`, the inhibition is -1.28%. Next, `Cc1nn(-c2ccccc2)c(Cl)c1/C=C/C(=O)c1ccc(O)cc1`: 8.5% (active); `Cc1ccc(N(C(=O)C(F)(F)F)C(C(=O)NC2CCCCC2)c2ccncc2)cc1C` (configuration not stated): 4.82%; `O=C(CN1CCN(C/C=C/c2ccccc2)CC1)Nc1ccc(F)cc1F`: 0.69%. In the case of `COc1ccc(CC(=O)Nc2c3c(nn2-c2cccc(Cl)c2)CS(=O)C3)cc1` (configuration not stated) it was 2.33%; in that of `Cc1cc(C)cc(NC(=O)CSc2ccccc2)c1`, 1.47%. On to `CC(NC(=O)CCC(=O)N1CCN(S(=O)(=O)c2ccc(Cl)cc2)CC1)c1ccccc1` (configuration not stated), for which the inhibition was 2.73%. In the case of `COc1ccc2c(CC(=O)Nc3nnc(C4CC4)s3)coc2c1` it was 3.72%; in that of `O=C(COC(=O)CCCNC(=O)c1ccc(Cl)cc1)Nc1cc(Cl)ccc1Cl`, 14.2% (active); in that of `O=C1c2ccccc2C(=O)N1CCC(O)C[N+](=O)[O-]` (configuration not stated), 1.77%. Next, `CCOC(=O)CN(C)Cc1c[nH]c2ccccc12`: 4.1%. Next, `Cn1c(=O)c2c(ncn2CC(=O)N/N=C/c2cn[nH]c2-c2ccc(F)cc2)n(C)c1=O`: 1.49%; `CCN=C1S/C(=C\c2cc(Br)ccc2OCC(=O)OCC)C(=O)N1CC`: 11.5% (active); `CCOC(=O)C(NC(C)=O)C(=O)Nc1ccc(OC)cc1` (configuration not stated): 1.23%.

In the case of `CC(C)OCCCNC(=O)c1ccc(C2SCC(=O)N2Cc2ccco2)cc1` (configuration not stated), the inhibition was 1.08%. Next, `CCOC(=O)CSc1nc2c(c(=O)n(C)c(=O)n2C)n1Cc1ccccc1F`: 5.16%; `CSCC(=O)N1CCCC(C(=O)c2cc(F)ccc2F)C1` (configuration not stated): 0.37%. In the case of `Cc1nn(-c2ccccc2)c(C)c1/C=N/NC(=O)CSc1nc2ccccc2c(=O)n1-c1ccccc1` it was 2.56%; in that of `CCOC(=O)c1c(NC(=O)CCC(=O)NCc2ccco2)sc2c1CCCC2`, 9.97% (active). In the case of `C=CCOC(=O)C1=C(C)OC(N)=C(C#N)C1c1ccc(F)cc1` (configuration not stated) it was 1.6%; in that of `O=C(NCCCN1CCOCC1)c1ccccc1NS(=O)(=O)c1ccc(Br)cc1`, 1.86%; in that of `COc1cc(C)c(S(=O)(=O)N2CCOCC2)c(C)c1C`, 0.98%.

Consider `O=c1[nH]n2c(-c3ccccc3)nc(O)c2c2ccccc12`, for which the inhibition was 2.15%.

For the molecule `O=C(Cc1cccc2ccccc12)Nc1ccc2oc(-c3ccccc3)nc2c1`, the inhibition is 1.7%. On to `CCOC(=O)C1(Cc2cccc(OC)c2)CCCN(S(=O)(=O)c2cccnc2)C1` (configuration not stated), for which the inhibition was 0.14%.

As for `CC(C)CCN1C(=O)c2ccc(C(=O)Nc3cccc(S(N)(=O)=O)c3)cc2C1=O`, the inhibition was 9.03% (active). For the molecule `Cc1cccc(N2C(=O)c3cccnc3C2=O)c1`, the inhibition was 0.23%. With `CC(=O)c1c(Nc2ccccc2)sc(C(=O)c2ccccc2)c1C`, the inhibition is 13.4% (active). `Cc1c(NS(=O)(=O)c2ccc(NC3CCCC3)c([N+](=O)[O-])c2)c(=O)n(-c2ccccc2)n1C`: the inhibition is 4.03%. In the case of `O=C(Nc1ccc(N2CCN(C(=O)c3cccs3)CC2)cc1)c1cccnc1Cl` it was 0.88%; in that of `CC(=O)c1ccc(N2CCN(C(=O)c3ccc4nc[nH]c4c3)CC2)cc1`, 2.3%. Next, `Cc1cccc(Cn2c(SCCO)nc3c2c(=O)n(C)c(=O)n3C)c1`: 0.88%. Next, `COc1ccc(CC(=O)NC(C)CCc2ccccc2)cc1` (configuration not stated): 0.14%; `COc1ccc2c(c1)CCc1c(C(=O)N3CCCC3)noc1-2`: 2.15%. For the molecule `N#C/C(=C1\CCCN1)c1nc(-c2ccccc2)cs1`, the inhibition is 3.76%. In the case of `O=C1/C(=C/c2ccc3c(c2)OCO3)CCC/C1=C\c1ccc2c(c1)OCO2` it was 11.6% (active). Next, `CC(=O)Nc1ccc(Sc2ccccc2C(=O)N2CCCC2)cn1`: 1.82%. Consider `COc1ccc(N2CCN(C(C)=C3C(=O)c4ccccc4C3=O)CC2)cc1`, for which the inhibition was -1.52%. In the case of `O=C(OCN1C(=O)c2ccccc2C1=O)/C(=C\c1ccco1)NC(=O)c1ccccc1` it was 1.22%. As to `CSC1=N/C(=C\c2ccc3c(c2)OCO3)C(=O)S1`, the inhibition was 5.69%. Next, `COc1cc(N2CCCC2)c(OC)cc1/C=C(/C#N)c1cccc(Br)c1`: 8.59% (active); `CSc1c(SCc2ccccc2)cnn(Cc2ccccc2)c1=O`: 1.14%.

Values taken from PubChem BioAssay AID868 (SRMLSC, 2007).
